Measured values as given in ChEMBL document CHEMBL4513216, “Probing the Open Global Health Chemical Diversity Library for Multistage-Active Starting Points for Next-Generation Antimalarials” (ACS Infect Dis, 2020).
The whole screen tested about 68,000 compounds, of which about 2,700 (4%) showed an effect of 50% or more. Shown is part of a subset that was picked to be rich in strong results.

test system: Plasmodium berghei; assay: Screen against P. berghei liver stage (PbLuc), transformed with Luciferase, at 2uM; type: functional, HepG2; conditions: tested at 2 uM

SMILES	INHIBITION [%]
Cc1ccc(-c2nc(CN3CCc4nn(C)c(=O)cc4C3)co2)cc1	62.46
NC(=O)C1CCN(C(=O)NCc2ccc3c(c2)OCCO3)CC1	42.17
Cc1cccc2nc(C(=O)N3CCCC[C@]4(C)NC(=O)CCC[C@H]34)cn12	29.06
N#Cc1cccc(CS(=O)(=O)NC(Cc2ccccc2)C(N)=O)c1 (stereo not drawn)	18.29
CS(=O)(=O)c1ccc(C(O)CN2CCC(c3ccn[nH]3)CC2)cc1 (stereo not drawn)	14.82
CC(C(=O)NCCOc1ccccc1)n1cncn1 (stereo not drawn)	26.76
Nc1cc(O)nc(CCNC(=O)CC[C@@H]2CCCN3CCCC[C@H]23)n1	26.81
CCC(=O)Nc1nnc(CCOc2ccc(OC)cc2)s1	-14.16
CN(C)c1ccc(C(CNS(=O)(=O)c2cccs2)N2CCCC2)cc1 (stereo not drawn)	14.19
CC(O)CN1CCN(C(=O)c2cnn(-c3ccccc3F)c2)CC1 (stereo not drawn)	-7.05
COCCC(=O)N1CCC(C(=O)c2cc(C)cnc2N)CC1	41.56
CN(C)C(C(=O)NCCn1cccc1)c1cccc(F)c1 (stereo not drawn)	3.58
COCCN1CC2(CCCN(C(=O)NCc3ccccc3)C2)CCC1=O (stereo not drawn)	13.53
Cc1ccc(CNC2(Cc3cc(-c4ccc(F)cc4)on3)COC2)o1	44.15
CCc1nccn1CCC(=O)N1CCN(c2ccccc2C)CC1C (stereo not drawn)	-12.03
CN(C)CC(=O)N1C[C@H]2CCC[C@@]2(COc2ccccn2)C1	19.44
CCc1nccn1C1CCCN(C(=O)c2ccc(OC)c(OC)c2)C1 (stereo not drawn)	-14.17
CCCS(=O)(=O)N1CCCN(CCCOC)CC1	-14.94
Cc1nc(C)c(CN2CCOC[C@H](Oc3ccccc3)C2)s1	64.92
COc1ccc(-c2nnc(SCC(=O)NCC(C)C)[nH]2)c(OC)c1	-8.24
Cc1nc(O)c2nnn(C[C@H]3CCCN3C(=O)C(C)(C)C)c2n1	-47.12
O=C(CN1CCC(c2ccccc2)CC1)NCc1cc2n(n1)CCNC2	5.21
Cc1cc(C)n(CC2CCCCN2CCC(=O)Nc2cc(C)on2)n1 (stereo not drawn)	21.39
O=C(Nc1ccccc1)C1CN(Cc2nccs2)CC12CCOCC2 (stereo not drawn)	11.9
CCNC(=O)CN1CCc2c(Br)ccc(F)c2C1	-25.78
O=C1C(Sc2nnnn2C2CC2)CCN1c1ccccc1F (stereo not drawn)	21.82

SMILES	INHIBITION [%]
Cc1cnc(C(=O)N2CCC3(CC2)CC(c2ccccc2)C(=O)N3)cn1 (stereo not drawn)	-6.21
O=C(NCc1ccco1)N1CCN(Cc2ccc3c(c2)CCO3)CC1	9.17
O=C(NC1CCN(Cn2nc(-c3ccccc3)oc2=O)CC1)C1CC1	-0.69
CNC(=O)COc1ccccc1CNCc1c(C)noc1C	57.75
COCCOc1ncccc1C(=O)N1CCCC1Cn1cc(C)cn1 (stereo not drawn)	-17.31
COCc1nnc(-c2cccc(C(=O)N(C)CC(C)(C)C)c2)o1	62.51
CC(Oc1ccccc1)C(=O)N1CCCN(Cc2nccn2C)CC1 (stereo not drawn)	-12.05
COc1cc(C)nc(N2CCN(C(=O)COCC3CC3)CC2)n1	4.19
CSCCC(=O)N1CCCN(c2ccccc2C)CC1	0.31
C[C@@H]1CN(CC(C)(C)N2CCCCC2)C[C@@]1(O)C1CC1	51.31
COc1cccc(CC2(CO)CCCN(c3nccs3)C2)c1 (stereo not drawn)	14.21
COCCNS(=O)(=O)c1ccc(Cl)c(C(=O)N(C)Cc2sccc2C)c1	64.37
CCc1cc(C)c(C(=O)N2CCCC2CC(=O)c2cnn(C)c2)o1 (stereo not drawn)	9.3
COc1c(CNC2CCOc3ccccc32)c(C)nn1C (stereo not drawn)	64.08
CCc1cnc(C)nc1NCC(O)CN1CCCCCC1 (stereo not drawn)	80.68
Cc1ccc(N(C)S(=O)(=O)c2cc(C(=O)O)cs2)cc1	-29.54
Cc1ccccc1C(CC(=O)NCC(N)=O)c1ccccc1 (stereo not drawn)	57.59
c1cncc(N2CCOCC3(CCCN(Cc4cccs4)C3)C2)c1 (stereo not drawn)	-26.24
Cn1cc(CN2CC3(CCN(C(=O)c4cscn4)C3)C2)cn1	-9.1
Cc1nn(C)c(C)c1CC(=O)N1CCC(N(C)c2cccnn2)CC1	-48.87
CC(C)N(CCCNC(=O)C1CCCN(C(N)=O)C1)S(C)(=O)=O (stereo not drawn)	26.18
CCOCC1c2c(ncn2C)CCN1C(=O)c1cscn1 (stereo not drawn)	16.78
NCc1cccc(-c2cccnc2C(=O)NCCN2CCCC2)c1	1.07
O=c1ccc2c(n1Cc1cccnc1)CCN(Cc1ccoc1)CC2	0.13
O=C(c1ccoc1)N1CCOCC2(CCN(Cc3cccs3)C2)C1 (stereo not drawn)	3.11
Cc1nc(CC(=O)N2CCC(c3ccn4nccc4n3)CC2)cs1	3.03

SMILES	INHIBITION [%]
Cc1noc(C)c1CNCc1ccccc1N(C)C1CCN(C)CC1	50.46
COCC(=O)N1CCN(C(=O)Cc2cccs2)[C@H]2CS(=O)(=O)C[C@H]21	54.47
O=C(c1cc(-n2cnnn2)ccc1Cl)N1CCN(c2ccccc2)CC1	8.92
C[S+]([O-])CCNC(=O)N1CCSC2(CCCCC2)C1 (stereo not drawn)	-66.38
CCN(CC1CN(CC2CCC2)CCO1)c1cccnn1 (stereo not drawn)	47.61
CO[C@H]1C(=O)N(C)C2(CCNCC2)[C@@H]1C(=O)Nc1ccccc1	36.1
CC(=O)N1CCN(C(=O)c2cnc(OC(C)C)c(Cl)c2)CC1	55.36
Cc1nc(C(=O)N[C@H]2COC[C@@H]2N2CCCCC2)cs1	11.19
CN1CCCC2(CCN(S(=O)(=O)c3c(Cl)nc4sccn34)C2)C1=O (stereo not drawn)	66.11
COCCCN1CCN([C@@H]2c3ccccc3C3(CCNCC3)[C@H]2O)CC1	-13.79
CNC(=O)CC1CCN(C(=O)NCC2(c3ccccc3F)CC2)CC1	-23.23
Cc1nc(CC(C)C)cc(C(=O)N2C[C@@H](CN(C)C)[C@@H](CO)C2)n1	3.46
CN(C)CCCN(CCC#N)C(=O)Nc1ccc2[nH]ccc2c1	-28.09
O=C(c1ccc(F)cc1)N1CCC2(CCN(Cc3ccccn3)C2=O)C1 (stereo not drawn)	11.6
COC(=O)c1cccc2nc([C@H]3CCN(Cc4ccccc4C)C3)oc12	33.14
COCCC1COC2(CCN(C(=O)Cc3ccccc3)CC2)C1 (stereo not drawn)	-19.07
CNC(=O)CN1CCN(C(=O)c2ccn(C)c(=O)c2)CC1	-16.28
Cc1ncnc2c1CCN(Cc1cccs1)CC2	-8.24
Cc1nc[nH]c1C(=O)N1CCCC2(CN(C)C(=O)O2)C1 (stereo not drawn)	1.06
CCN1CCN(C)C2(CCN(C(=O)CC(F)(F)F)CC2)C1=O	-2.81
CC(c1ncc(-c2ccccc2)o1)N1CCN(C(=O)C(C)(C)C)CC1 (stereo not drawn)	-18.71
O=C(Cc1cccs1)N1CCCC(CNS(=O)(=O)Cc2ccccc2)C1 (stereo not drawn)	-40.36
COc1ccc(C[C@@H]2CC[C@H](CN(C)C3CCN(C)CC3)O2)cc1	68.08
COc1ccccc1CN(CC1CCCO1)C(=O)c1scnc1C (stereo not drawn)	21.54
COc1ccc(CNc2cnn(CC(F)F)c2)cc1	-15.93
Cc1cnc(CNC(=O)[C@@]23CCO[C@@H]2CCN(C2CCCC2)C3)cn1	-7.71

SMILES	INHIBITION [%]
O=c1c(S(=O)(=O)N2CCCCC2)cccn1Cc1ccccc1Cl	-10.16
CC(C)(O)CCc1cccc(C(=O)N2CCC[C@H]2C(N)=O)c1	6.26
CC1CCCN(CCCNC(=O)Cc2csc(-c3ccoc3)n2)C1 (stereo not drawn)	50.61
CC(=O)N1CC2(CCNCC2)c2cc(Cl)ccc21	62.25
COC1(CNC(=O)c2ccoc2)CCSC1 (stereo not drawn)	28.5
COCC1(C(=O)N[C@H]2CN(c3noc(C)n3)C[C@@H]2C2CC2)CCC1	21.28
COc1ccc(Cl)cc1C(=O)NCC1CCN(C(=O)c2ccoc2)CC1	17.33
COc1ncccc1C(=O)N1CCn2c(COCC3CC3)cnc2C1C (stereo not drawn)	30.38
O=S(=O)(N1CCC(n2cccc2)CC1)N1CCCC1c1ccco1 (stereo not drawn)	50.59
COc1ncc(CN2CCC3(CCNC(=O)CC3)CC2)cn1	0.85
O=C(c1ccccn1)N1C[C@H]2CC[C@@H](C1)N(C(=O)CCc1cccs1)C2	-89.49
CC(=O)NCCC1CCCCN1S(=O)(=O)c1cccc(Cl)c1 (stereo not drawn)	-12.13
CCC1=N[C@@]2(CC[C@@H]3CN(CC4CC4)C[C@@H]32)C(=O)N1	-26.61
CNC(=O)c1nc(CN2CCOC(CCCC(C)C)C2)no1 (stereo not drawn)	-65.52
COc1cccc(CN(C)S(=O)(=O)N2CCOCC2)c1	11.97
CN1CCC2(COCc3cnc(N4CCOCC4)nc32)C1 (stereo not drawn)	18.97
Cc1ccc(N(CC(=O)N2CCCCC2)C(=O)C2CCCO2)cc1 (stereo not drawn)	-82.35
Cc1ccc(OCCN(C)Cc2nc3c(cnn3C)c(=O)[nH]2)cc1	78.42
Cc1cccc(-n2ncc3c2CCCC3NCC(C)(C)CO)c1C (stereo not drawn)	45.82
Cc1cc(C(=O)N2CCC(c3nccn3Cc3ccncc3)CC2)no1	17.75
O=C(c1ccc2c(c1)OCO2)N1CCCC(n2ccnc2)C1 (stereo not drawn)	-0.05
O=C(Cc1cccs1)NCC(=O)Nc1cn[nH]c1	28.49
Cc1ccc(CN2CC[C@H]3CO[C@H](CN4CCCC4)[C@H]3C2)o1	50.85
Cc1csc(NC(=O)CN(C)CC2CCCN2c2cccnn2)n1 (stereo not drawn)	9.17
Cc1nonc1C(=O)N1CCc2c(ncn2CCc2ccccc2)C1	17.2
